Where a name gives a salt, the structure may show the parent alone.
Legend:
Conditions in all cases: incubation time: 27 h, anaerobic, 37 °C;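 for the amine columns active = adjusted P below 0.05 in both replicates with a change the same way and a mean fold change under 0.8 or over 1.25; inactive = the rest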
[1] = test system: Clostridium sporogenes DSM 1664; assay: growth (OD595) fold change vs plate DMSO controls (fold change (ratio)); higher = more growth
Method in brief: (§1)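 Growth is calculated as fold change against the median of the DMSO control wells on each plate. Readings at 595 nm from anaerobic mGAM cultures (96-well, 27 h, 37 °C) were blank-subtracted, background-corrected with 20 µM compound solutions in water, and converted to OD by a calibration factor of 5. Fold changes above 1.5 were recorded as NA, and results are means of 2 biological replicates.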

Escherichia coli IAI1 [2] = assay: as above
Method in brief: as §1

[3] = test system: Klebsiella aerogenes DSM 30053; assay: as above
Method in brief: as §1

[4] = test system: Ruminococcus gnavus DSM 108212; assay: as above
Method in brief: as §1

[5] = test system: Klebsiella aerogenes DSM 30053; assay: fold change of Histamine concentration vs plate DMSO controls (fold change (ratio)); higher = more amine produced, active = hit call of the paper (significant change in both replicates, either direction)
Method in brief: (§2)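 Each value is the fold change relative to DMSO-only wells on the same plate. Four gut bacterial strains were grown anaerobically in mGAM at 37 °C for 27 h in 80 µL wells, starting at OD 0.1 before a 1:1 dilution, with compounds at 20 µM final (sweeteners 50 µM). Whole cultures were extracted with cold acetonitrile/methanol containing 0.1% formic acid, centrifuged, and amines were quantified by LC–triple-quadrupole MS (dynamic MRM) against external calibration curves with within-batch drift correction. Values are means of 2 biological replicates.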

[6] = test system: Clostridium sporogenes DSM 1664; assay: fold change of Tryptamine concentration vs plate DMSO controls (fold change (ratio)); higher = more amine produced, active = hit call of the paper (significant change in both replicates, either direction)
Method in brief: as §2

[7] = test system: Ruminococcus gnavus DSM 108212; assay: as above
Method in brief: as §2

Escherichia coli IAI1 [8] = assay: fold change of Putrescine concentration vs plate DMSO controls (fold change (ratio)); higher = more amine produced, active = hit call of the paper (significant change in both replicates, either direction)
Method in brief: as §2

[9] = test system: Klebsiella aerogenes DSM 30053; assay: as above
Method in brief: as §2

Escherichia coli IAI1 [10] = assay: fold change of Cadaverine concentration vs plate DMSO controls (fold change (ratio)); higher = more amine produced, active = hit call of the paper (significant change in both replicates, either direction)
Method in brief: as §2

[11] = test system: Klebsiella aerogenes DSM 30053; assay: as above
Method in brief: as §2

[12] = test system: Ruminococcus gnavus DSM 108212; assay: fold change of 2-Phenylethylamine concentration vs plate DMSO controls (fold change (ratio)); higher = more amine produced, active = hit call of the paper (significant change in both replicates, either direction)
Method in brief: as §2

| Structure (SMILES) | growth [1] | growth (Escherichia coli IAI1 [2]) | growth [3] | growth [4] | fold change of Histamine concentration [5] | fold change of Tryptamine concentration [6] | fold change of Tryptamine concentration [7] | fold change of Putrescine concentration (Escherichia coli IAI1 [8]) | fold change of Putrescine concentration [9] | fold change of Cadaverine concentration (Escherichia coli IAI1 [10]) | fold change of Cadaverine concentration [11] | fold change of 2-Phenylethylamine concentration [12] |
| --- | --- | --- | --- | --- | --- | --- | --- | --- | --- | --- | --- | --- |
| CC(C)(C#N)c1cc(Cn2cncn2)cc(C(C)(C)C#N)c1 [Anastrozole] (20 µM) | 0.911 | 1.16 | 1.01 | 1.02 | 1.02 (inactive) | 1.11 (inactive) | 1.09 (inactive) | 1.06 (inactive) | 0.954 (inactive) | 1.01 (inactive) | 0.994 (inactive) | 1.1 (inactive) |
| CN1c2cc(O)c(N=NC(N)=O)cc2CC1S(=O)(=O)O (stereo not drawn) [Carbazochrome sodium sulfonate] (20 µM) | 1.05 | 1.01 | 1.04 | 0.901 | 1.06 (inactive) | 0.976 (inactive) | 1.08 (inactive) | 1.01 (inactive) | 0.905 (inactive) | 0.975 (inactive) | 1.2 (inactive) | 1.21 (inactive) |
| CN1CCC(=C2c3ccccc3CCc3sccc32)CC1 [Pizotifen malate] (20 µM) | 1.3 | 1.03 | 0.982 | 0.963 | 1.06 (inactive) | 1.01 (inactive) | 0.924 (inactive) | 1 (inactive) | 1.01 (inactive) | 1.04 (inactive) | 0.994 (inactive) | 0.987 (inactive) |
| CC1CS(=O)(=O)CCN1/N=C/c1ccc([N+](=O)[O-])o1 (stereo not drawn) [Nifurtimox] (20 µM) | 1.13 | 1.03 | 0.924 | 1.04 | 0.593 (active) | 0.895 (inactive) | 0.971 (inactive) | 0.949 (inactive) | 0.949 (inactive) | 0.974 (inactive) | 0.998 (inactive) | 1.03 (inactive) |
| CCOC(=O)NNc1nncc2ccccc12 [Todralazine hydrochloride] (20 µM) | 0.521 | 1.14 | 1.04 | 1 | 0.967 (inactive) | 0.506 (inactive) | 0.955 (inactive) | 1.02 (inactive) | 0.984 (inactive) | 1.04 (inactive) | 1.01 (inactive) | 1.03 (inactive) |
| CCCCOc1cc(C(=O)OCCN(CC)CC)ccc1N [Benoxinate hydrochloride] (20 µM) | 1.06 | 0.951 | 0.988 | 1.01 | 1.05 (inactive) | 0.997 (inactive) | 1.04 (inactive) | 0.973 (inactive) | 1.01 (inactive) | 0.978 (inactive) | 0.998 (inactive) | 1.04 (inactive) |
| COc1c(Cl)ccc(Cl)c1C(=O)O (20 µM) | 1.05 | 1.02 | 1.03 | 1.19 | 0.99 (inactive) | 0.999 (inactive) | 0.997 (inactive) | 1.01 (inactive) | 1.01 (inactive) | 1.03 (inactive) | 1.01 (inactive) | 0.995 (inactive) |
| CC(C(=O)O)c1ccc(CC2CCCC2=O)cc1 (stereo not drawn) [Loxoprofen] (20 µM) | 1.24 | 1.03 | 1.06 | 1.13 | 0.95 (inactive) | 1.05 (inactive) | 1 (inactive) | 1.02 (inactive) | 1.02 (inactive) | 0.981 (inactive) | 1.01 (inactive) | 0.997 (inactive) |
| COC(=O)[C@@H]1[C@H]2C[C@H]3c4[nH]c5ccccc5c4CCN3C[C@@H]2CC[C@@H]1O [Yohimbine hydrochloride] (20 µM) | 1.02 | 1.06 | 1.04 | 0.793 | 0.982 (inactive) | 1.03 (inactive) | 1.01 (inactive) | 1.05 (inactive) | 1.01 (inactive) | 0.989 (inactive) | 1.02 (inactive) | 1.01 (inactive) |
| COc1ccc(CCC(=O)c2c(O)cc(O[C@@H]3O[C@H](CO)[C@@H](O)[C@H](O)[C@H]3O[C@@H]3O[C@@H](C)[C@H](O)[C@@H](O)[C@H]3O)cc2O)cc1O [Neohesperidin Dihydrochalcone (Nhdc)] (50 µM) | 1.25 | 0.987 | 1.01 | 1.05 | 1.02 (inactive) | 1.01 (inactive) | 0.995 (inactive) | 1.01 (inactive) | 1.02 (inactive) | 0.96 (inactive) | 0.99 (inactive) | 0.961 (inactive) |
| CC(=O)OCC(=O)[C@@]12N=C(C)O[C@@H]1C[C@H]1[C@@H]3CCC4=CC(=O)C=C[C@]4(C)[C@H]3[C@@H](O)C[C@@]12C [Deflazacort] (20 µM) | 0.981 | 0.976 | 0.986 | 0.905 | 1 (inactive) | 1.02 (inactive) | 1.07 (inactive) | 1.03 (inactive) | 1 (inactive) | 0.993 (inactive) | 0.991 (inactive) | 1.1 (inactive) |
| CCCCC(=O)N(Cc1ccc(-c2ccccc2-c2nnn[nH]2)cc1)[C@H](C(=O)O)C(C)C [Valsartan] (20 µM) | 1.14 | 1.19 | 1.08 | 1.06 | 0.913 (inactive) | 1.05 (inactive) | 1.07 (inactive) | 1.17 (inactive) | 0.951 (inactive) | 0.941 (inactive) | 1.05 (inactive) | 1.12 (inactive) |
| Cc1cc2c(s1)Nc1ccccc1N=C2N1CCN(C)CC1 [Olanzapine] (20 µM) | 1.16 | 1.13 | 1.04 | 1.19 | 0.961 (inactive) | 0.966 (inactive) | 0.922 (inactive) | 1.04 (inactive) | 0.988 (inactive) | 0.945 (inactive) | 0.999 (inactive) | 0.944 (inactive) |
| COc1ccc2c(c1)C(=O)N(CCc1ccc(S(=O)(=O)NC(=O)NC3CCCCC3)cc1)C(=O)C2(C)C [Gliquidone] (20 µM) | 0.999 | 1.05 | 0.984 | 0.999 | 1.04 (inactive) | 0.929 (inactive) | 0.956 (inactive) | 1.04 (inactive) | 1 (inactive) | 1.04 (inactive) | 0.988 (inactive) | 0.942 (inactive) |
| COc1ccccc1OCCNCC(O)COc1cccc2[nH]c3ccccc3c12 (stereo not drawn) [Carvedilol] (20 µM) | 0.934 | 0.974 | 0.98 | 1.01 | 0.972 (inactive) | 1.03 (inactive) | 0.977 (inactive) | 0.987 (inactive) | 0.98 (inactive) | 1.02 (inactive) | 0.989 (inactive) | 0.998 (inactive) |
| Nc1ccc(S(N)(=O)=O)cc1 [Sulfanilamide] (20 µM) | 0.877 | 1.03 | 0.987 | 1.15 | 0.919 (inactive) | 1.12 (inactive) | 1.11 (inactive) | 0.908 (inactive) | 0.951 (inactive) | 0.919 (inactive) | 1.03 (inactive) | 1.15 (inactive) |
| Cc1c(N(C)CS(=O)(=O)O)c(=O)n(-c2ccccc2)n1C [Dipyrone sodium salt] (20 µM) | 1.02 | 1.14 | 1.07 | 1.13 | 0.958 (inactive) | 1.11 (inactive) | 1.03 (inactive) | 1.05 (inactive) | 0.957 (inactive) | 0.991 (inactive) | 1.02 (inactive) | 1 (inactive) |
| C=CC[N@@+]12CC[C@@]34c5ccccc5N5/C=C6/[C@H]7C[C@H]8[C@@]9(CC[N@@+]8(CC=C)C/C7=C/CO)c7ccccc7N(/C=C(/[C@@H](C[C@@H]31)/C(=C\CO)C2)[C@H]54)[C@@H]69 [Alcuronium chloride] (20 µM) | 1.09 | 0.982 | 1.01 | 1.26 | 1.04 (inactive) | 1.03 (inactive) | 1.05 (inactive) | 1.12 (inactive) | 0.99 (inactive) | 0.915 (inactive) | 1.02 (inactive) | 1.07 (inactive) |
| CNCCC=C1c2ccccc2C=Cc2ccccc21 [Norcyclobenzaprine] (20 µM) | 1.1 | 1.02 | 1.01 | 1.09 | 0.997 (inactive) | 0.985 (inactive) | 0.939 (inactive) | 1 (inactive) | 0.993 (inactive) | 1.02 (inactive) | 0.994 (inactive) | 0.935 (inactive) |
| OC[C@@H](O)[C@@H](O)[C@@H](O)[C@@H](O)CO [Allitol] (50 µM) | 0.907 | 1.08 | 1.11 | 0.986 | 0.908 (inactive) | 1 (inactive) | 0.953 (inactive) | 1.02 (inactive) | 1.03 (inactive) | 0.992 (inactive) | 1.02 (inactive) | 0.932 (inactive) |
| CC1(C)[C@H](C(=O)O)N2C(=O)C[C@H]2S1(=O)=O [Sulbactam] (20 µM) | 0.592 | 1.19 | 0.976 | 1.21 | 1.05 (inactive) | 1.07 (inactive) | 1.07 (inactive) | 1.14 (inactive) | 0.983 (inactive) | 0.985 (inactive) | 1.01 (inactive) | 1.08 (inactive) |
| OC[C@H]1OC(O)[C@H](O)[C@H](O)[C@@H]1O (stereo partly drawn) [D-allose] (50 µM) | 1.08 | 0.999 | 0.98 | 1.07 | 0.99 (inactive) | 1.02 (inactive) | 0.896 (inactive) | 1 (inactive) | 1.01 (inactive) | 1.07 (inactive) | 0.993 (inactive) | 0.886 (inactive) |
| OC(CCCN1CCCCC1)(c1ccccc1)c1ccccc1 [Diphenidol hydrochloride] (20 µM) | 1.03 | 1.08 | 1.01 | 1.26 | 1.06 (inactive) | 1.03 (inactive) | 0.963 (inactive) | 1.05 (inactive) | 1.02 (inactive) | 0.932 (inactive) | 0.981 (inactive) | 0.92 (inactive) |
| NC(CO)C(=O)NNCc1ccc(O)c(O)c1O (stereo not drawn) [Benserazide hydrochloride] (20 µM) | 0.879 | 1.06 | 0.985 | 0.988 | 1.08 (inactive) | 0.965 (inactive) | 1.03 (inactive) | 1.19 (inactive) | 1.03 (inactive) | 0.994 (inactive) | 0.991 (inactive) | 1.03 (inactive) |
